Data: PubChem BioAssay
Results filed as inconclusive are left out. The source made the active and inactive calls. Rule as the data show it, unless noted: active = inhibition above about 30%; inactive = the rest.

Tests used:
[1] = reducers of endogenous Her2 protein level, primary screen, SKBR3 breast tumor cells, AlphaScreen, ATP viability (AID 461;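 active = Her2 level under about 52% in both replicate screens, with viability over 70% of control, limit read from the data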;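 as to Her2 level: lower value means less Her2 protein in the cells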;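 as to viability: percent of carrier control wells set as 100% viability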); details: 18-24 h, measured here: SKBR3 viability, ATP luminescence, at 10 µM
[2] = target: Receptor tyrosine-protein kinase erbB-2 (Homo sapiens) (UniProt P04626); assay: as above; details: 18-24 h, at 10 µM, stronger effect = lower value
Chain of Receptor tyrosine-protein kinase erbB-2 (Homo sapiens) (P04626 whole entry, looked up): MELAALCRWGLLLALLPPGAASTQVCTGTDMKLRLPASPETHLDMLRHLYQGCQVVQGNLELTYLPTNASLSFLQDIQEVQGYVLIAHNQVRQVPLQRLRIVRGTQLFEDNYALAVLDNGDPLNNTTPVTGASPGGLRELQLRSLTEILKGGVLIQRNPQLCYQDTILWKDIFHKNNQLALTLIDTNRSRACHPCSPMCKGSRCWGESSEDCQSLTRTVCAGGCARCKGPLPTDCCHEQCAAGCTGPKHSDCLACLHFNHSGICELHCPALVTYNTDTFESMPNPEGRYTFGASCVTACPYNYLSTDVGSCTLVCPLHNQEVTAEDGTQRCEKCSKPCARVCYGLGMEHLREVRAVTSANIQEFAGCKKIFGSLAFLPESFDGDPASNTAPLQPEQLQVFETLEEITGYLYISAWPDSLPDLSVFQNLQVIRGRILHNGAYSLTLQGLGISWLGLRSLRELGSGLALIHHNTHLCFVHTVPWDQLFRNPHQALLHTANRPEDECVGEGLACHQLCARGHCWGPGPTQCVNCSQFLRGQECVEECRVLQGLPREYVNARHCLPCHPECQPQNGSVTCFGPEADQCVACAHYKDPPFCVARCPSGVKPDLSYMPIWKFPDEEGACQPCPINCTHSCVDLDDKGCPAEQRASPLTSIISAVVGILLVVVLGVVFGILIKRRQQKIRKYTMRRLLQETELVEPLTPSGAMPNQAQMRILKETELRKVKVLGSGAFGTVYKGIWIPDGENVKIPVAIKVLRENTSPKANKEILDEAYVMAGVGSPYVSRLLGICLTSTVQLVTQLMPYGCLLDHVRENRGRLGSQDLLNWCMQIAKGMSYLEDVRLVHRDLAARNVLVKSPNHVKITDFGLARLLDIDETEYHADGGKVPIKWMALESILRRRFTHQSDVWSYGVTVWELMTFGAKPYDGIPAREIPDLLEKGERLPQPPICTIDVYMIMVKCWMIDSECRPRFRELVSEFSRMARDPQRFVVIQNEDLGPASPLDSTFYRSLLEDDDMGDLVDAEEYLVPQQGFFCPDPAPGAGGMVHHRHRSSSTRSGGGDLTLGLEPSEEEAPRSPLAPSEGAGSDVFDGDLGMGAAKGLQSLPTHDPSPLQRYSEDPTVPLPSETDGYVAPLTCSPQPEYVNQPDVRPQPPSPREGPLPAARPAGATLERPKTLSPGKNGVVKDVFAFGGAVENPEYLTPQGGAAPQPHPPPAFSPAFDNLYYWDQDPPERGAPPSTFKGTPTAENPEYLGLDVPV

[3] = SK-BR-3 cell growth inhibitors, pilot screen, 24 h, human (AID 572;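 active = viability at or below 10% of carrier control in both of two separate runs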;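 also: compound exposure lasted between 18 and 24 h rather than exactly 24 h; 100% = carrier-treated control wells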); details: SK-BR-3 viability, CellTiter-Glo luminescence, at 10 µM, stronger effect = lower value
[4] = HUVEC growth inhibition – cell-based, human, primary screen (AID 575;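 active = viability at or below 30% in both replicate assays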;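 also: 100% = median of untreated cell wells with 0.1% DMSO on each plate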); details: HUVEC proliferation, CellTiter-Glo luminescence, 72 h; at 10 µM; stronger effect = lower value
[5] = growth inhibitors of H69AR lung tumor, primary screen, human, duplicate replicates (AID 580;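 active = viability at or under a set limit in both replicates, limit being median viability minus 3 SD, cut at about 48% in these data, passing the limit was not always enough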;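 also: 100% = mean luminescence of untreated wells and 0% = no signal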); details: H69AR lung tumor cells viability, ATP luminescence, 72 h; at 10 µM; stronger effect = lower value
[6] = reversal of MRP1-mediated doxorubicin resistance, pilot screen, H69AR cells, doxorubicin co-treatment (AID 601;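 active = viability loss from added drug above about 55%, and viability with drug at most 40%, in both replicates, limit read from the data, passing the limit was not always enough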); details: CellTiter-Glo, 72 h, at 10 µM; for differential viability (reversal): stronger effect = higher value
[7] = 384-well plate pilot, post-Golgi transport modulator project, inhibition of yeast transport mutant growth (AID 636; in the data active = inhibition above about 31%); details: absorbance 615 nm, about 18 h, stronger effect = higher value
[8] = growth suppression of yeast trafficking mutant, preliminary HTS, modulators of trafficking downstream of Golgi apparatus project, 1536-format plate, OD 615 nm (AID 637); details: yeast transport mutant growth, absorbance 615 nm, 18 h; stronger effect = higher value
[9] = OD615 S. cerevisiae growth inhibition, permissive medium, pilot counter-assay, permissive growth control for S. cerevisiae lifespan shortening project (AID 705;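 active = growth inhibition above 25% in both replicates, a cutoff set 3 SD above the mean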); details: OD615, 24 h, at 10 µM, stronger effect = higher value
[10] = Restrictive medium S. cerevisiae growth inhibition, OD615, pilot screen of yeast lifespan reduction project, restrictive growth control (AID 706;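 active = growth inhibition above a set limit, 3 SD over mean compound inhibition, in both replicates, cut at about 43% in these data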;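 also: modified DeaD lifespan yeast strain shifted to restrictive glucose medium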); details: OD615, 48 h, at 10 µM, stronger effect = higher value
[11] = viability gain of MRP-1-high H69AR cells under doxorubicin, pilot screen, MRP-1 activator project, CellTiter-Glo, duplicate (AID 807;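 active = viability increase at or above a cutoff of the median across tested compounds plus 3 SD, cut at about 8.5% in these data, passing the limit was not always enough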;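 also: compound pretreatment 18-22 h then 72 h combined with doxorubicin; 0% = doxorubicin alone and 100% = vehicle without doxorubicin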); details: H69AR viability with doxorubicin, CellTiter-Glo luminescence; at 10 µM; stronger effect = higher value
[12] = growth suppression of beta-catenin knockout HCT116, pilot screen, human colon tumor cells (AID 823;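 active = cell viability at or below a set limit in both duplicate runs, the limit being the all-compound median minus 4 SD, cut at about 23% in these data, passing the limit was not always enough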;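 also: 0% = wells killed by 20 µM Hyamine and 100% = untreated DMSO cell wells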); details: CellTiter-Glo, 60 h, at 10 µM, stronger effect = lower value
[13] = growth suppression of PTEN-deleted HCT116, pilot screen, cell-based, HCT116 clonal line, CellTiter-Glo (AID 824;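 active = viability at or below 27.92% in each of two runs, the all-compound median minus 4 SD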;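 also: 0% = 20 µM Hyamine control and 100% = vehicle cell control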); details: 60 h, at 10 µM, stronger effect = lower value
[14] = inhibitors of the yeast RAM network, pilot screen, dse1pr::URA3 reporter, 5-FOA selection (AID 869;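 active = inhibition over a set limit, the all-compound mean plus 3 SD, in both replicate runs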;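 also: 0% = DMSO wells with no growth and 100% = 10 µM 1-NA-PP1 with full growth; RAM network block rescues cells from 5-FOA so hits raise OD615 growth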); details: S. cerevisiae dse1pr::URA3 5-FOA growth, OD615, 2 d; at 10 µM; stronger effect = higher value; strain carries analog-sensitive mutant Cbk1 kinase
[15] = RAM signaling pathway blockade in yeast – S. cerevisiae, Pdr1DBD-CYC8 efflux-inhibited sensitized strain, primary screen (AID 1298;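 active = RAM network inhibition above 8.4% in each of two replicates, 3 SD over the compound average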;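 also: 0% = DMSO untreated cells without growth and 100% = 10 µM 1-NA-PP1 full growth; higher means more yeast growth rescued from 5-FOA killing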); details: S. cerevisiae cbk1-as DSE1-URA3 strain, 5-FOA growth OD615, 2 d; at 50 µM; stronger effect = higher value
[16] = H69AR cells + 2 uM doxorubicin, measured here: viability with 2 uM doxorubicin, stronger effect = lower value
[17] = H69AR cells, compound alone cytotoxicity

Structure (SMILES)	viability [1] [%]	Her2 level [2]	viability [3]	viability [4]	viability [5]	differential viability (reversal) ([6]; H69AR cells + 2 uM doxorubicin)	viability [6, 16] [%]	viability [6, 17] [%]	inhibition [7]	inhibition [8]	growth inhibition [9]	growth inhibition [10]	viability increase [11]	viability [12]	viability [13]	inhibition [14]	RAM network inhibition [15]
Cn1cc(C2NC(=O)c3c(sc4c3CCCC4)N2)c2ccccc21 (stereo not given)	99	78.5% (inactive)	99% (inactive)	61.9% (inactive)	64.9% (inactive)	4.49% (inactive)	60.4	64.9	1.6% (inactive)	5.17% (inactive)	-6.96% (inactive)	2.46% (inactive)	-2.92% (inactive)	101% (inactive)	90.8% (inactive)	0.64% (inactive)	2.82% (inactive)
CCOc1ccc(NC(=O)C(C)Sc2nnc(C)n2C)cc1 (stereo not given)	92	126% (inactive)	92% (inactive)	97.6% (inactive)	98.8% (inactive)	2.75% (inactive)	96.1	98.8	-1.33% (inactive)	-1.17% (inactive)	-3.46% (inactive)	3.31% (inactive)	-0.82% (inactive)	95.7% (inactive)	93.9% (inactive)	0.705% (inactive)	-0.63% (inactive)
Cc1ccc(N(C(=O)c2ccncc2)C2C=CS(=O)(=O)C2)cc1 (stereo not given)	108	110% (inactive)	108% (inactive)	101% (inactive)	103% (inactive)	5.2% (inactive)	97.5	103	0.51% (inactive)	7.33% (inactive)	-8.7% (inactive)	-14% (inactive)	0.88% (inactive)	93.8% (inactive)	98.4% (inactive)		5.22% (inactive)
COC(=O)Cn1c(=NC(=O)CSCC(=O)Nc2cc(C)on2)sc2ccccc21	89	90% (inactive)	89% (inactive)	90.4% (inactive)	88.5% (inactive)	3% (inactive)	85.5	88.5	-5.07% (inactive)	-3.5% (inactive)	-6.84% (inactive)	-19.8% (inactive)	-0.92% (inactive)	99.3% (inactive)	96.9% (inactive)		7.51% (inactive)
CC1=C(C(=O)OC(C)C)C(c2ccccn2)n2ncnc2N1 (stereo not given)	108	113% (inactive)	108% (inactive)	89.5% (inactive)	98.1% (inactive)	6.04% (inactive)	92.1	98.1	-3.2% (inactive)	0.83% (inactive)	-5.88% (inactive)	-3.54% (inactive)	-0.55% (inactive)	106% (inactive)	99.5% (inactive)	2.84% (inactive)	7.35% (inactive)
CC1CCCC(N2CCN(C(=O)c3ccc(F)cc3)CC2)C1 (stereo not given)	95	109% (inactive)	95% (inactive)	75.4% (inactive)	91.3% (inactive)	1.66% (inactive)	89.6	91.3	1.2% (inactive)	3.5% (inactive)	-0.99% (inactive)	-4.36% (inactive)	-0.74% (inactive)	101% (inactive)	98.5% (inactive)	0.22% (inactive)	-0.84% (inactive)
O=C(c1ccco1)N1CCN(C(=O)C2CC(c3ccc(F)cc3)=NO2)CC1 (stereo not given)	88	112% (inactive)	88% (inactive)	94.1% (inactive)	88.5% (inactive)	0.74% (inactive)	87.8	88.5	-1.15% (inactive)	-4.17% (inactive)	-1.38% (inactive)	22% (inactive)	-1.41% (inactive)	106% (inactive)	105% (inactive)	0.47% (inactive)	5.01% (inactive)
CC(=O)C1=C(N2CCCCC2)CCC1=O	86	101% (inactive)	86% (inactive)	109% (inactive)	98.3% (inactive)	11.5% (inactive)	86.8	98.3	-5.81% (inactive)	5.33% (inactive)	2.54% (inactive)	4.54% (inactive)	-2.01% (inactive)	94.5% (inactive)	94.7% (inactive)		0.55% (inactive)
COc1cc2c(cc1OC)-c1nnc(-c3cccs3)n1C(C)(C)C2	64.5	95.5% (inactive)	64.5% (inactive)	114% (inactive)	102% (inactive)	2.48% (inactive)	99.1	102	0.13% (inactive)	-4.17% (inactive)	-11.8% (inactive)	-8.72% (inactive)	-2.78% (inactive)	90.4% (inactive)	80.6% (inactive)	0.115% (inactive)	0.94% (inactive)
O=C1c2ccccc2C(Nc2cccnc2)N1Cc1ccccc1Cl (stereo not given)	93	91% (inactive)	93% (inactive)	94.9% (inactive)	86.3% (inactive)	-16% (inactive)	102	86.3	-3.2% (inactive)	-3.5% (inactive)	-5.58% (inactive)	10.4% (inactive)	-3.57% (inactive)	102% (inactive)	99.2% (inactive)	0.17% (inactive)	0.57% (inactive)
O=C(NCCN1CCCCCC1)c1ccc(CS(=O)(=O)c2ccc(Br)cc2)o1	86.5	104% (inactive)	86.5% (inactive)	86.2% (inactive)	91% (inactive)	7.95% (inactive)	83.1	91	0.8% (inactive)	2.5% (inactive)	-6.86% (inactive)	-14.6% (inactive)	-3.11% (inactive)	78% (inactive)	82.6% (inactive)	-0.1% (inactive)	4.63% (inactive)
CCCn1c(OC)nc2c1c(=O)n(C)c(=O)n2C	89.5	88.5% (inactive)	89.5% (inactive)	83.2% (inactive)	94.4% (inactive)	0.235% (inactive)	94.1	94.4	-2.53% (inactive)	-2.5% (inactive)	-10.7% (inactive)	-9.12% (inactive)	0.06% (inactive)	107% (inactive)	97% (inactive)	2.22% (inactive)	2.06% (inactive)
CC(C)CCNC(=O)Cn1c(NCCC(C)C)nc2c1c(=O)n(C)c(=O)n2C	121	118% (inactive)	121% (inactive)	102% (inactive)	93.7% (inactive)	-0.345% (inactive)	94	93.7	1.73% (inactive)	-2.5% (inactive)	-4.12% (inactive)	-0.68% (inactive)	-1.31% (inactive)	98.2% (inactive)	92.8% (inactive)	0.94% (inactive)	-0.63% (inactive)
COc1ccc(-n2c(Cc3cccn3C)nnc2SCC(=O)Nc2ccc(Cl)cc2)cc1	99	58% (inactive)	99% (inactive)	46.6% (inactive)	70.7% (inactive)	-8.34% (inactive)	79	70.7	-0.38% (inactive)	2% (inactive)	4.53% (inactive)	8.94% (inactive)	-6.37% (inactive)	47.6% (inactive)	51.3% (inactive)	-0.125% (inactive)	5.81% (inactive)
CCCCOc1ccc(-c2ncc(Cl)cn2)cc1	110	117% (inactive)	110% (inactive)	119% (inactive)	93.9% (inactive)	9.19% (inactive)	84.8	93.9	-4.94% (inactive)	0.83% (inactive)	-14.9% (inactive)	-12.5% (inactive)	3.52% (inactive)	86.9% (inactive)	96.8% (inactive)	1.26% (inactive)	3.37% (inactive)
CCCCOC(=O)Nc1nc2ccc(OC)cc2s1	94	92% (inactive)	94% (inactive)	92.3% (inactive)	99.7% (inactive)	16.4% (inactive)	83.3	99.7	-6.08% (inactive)	-6.17% (inactive)	-8.06% (inactive)	-16.4% (inactive)	2.27% (inactive)	96.3% (inactive)	93.7% (inactive)		7.75% (inactive)
CC(C)Sc1nc2c(c(=O)n1-c1ccc(F)cc1)SCC2	114	124% (inactive)	114% (inactive)	87.6% (inactive)	88.5% (inactive)	7.33% (inactive)	81.1	88.5	-4.27% (inactive)	-4.35% (inactive)	-4.45% (inactive)	-19.7% (inactive)	-2.6% (inactive)	84.6% (inactive)	87.1% (inactive)	0.61% (inactive)	7.83% (inactive)
Cc1ccccc1-c1nc(CN2CCC(C(=O)N3CCC(C(N)=O)CC3)CC2)c(C)o1	108	104% (inactive)	108% (inactive)	105% (inactive)	89.5% (inactive)	4.8% (inactive)	84.7	89.5	-5.73% (inactive)	4.67% (inactive)	-8.16% (inactive)	3.29% (inactive)	-2.4% (inactive)	92.8% (inactive)	99.2% (inactive)	1.07% (inactive)	2.99% (inactive)
COc1ccc(N2CCN(c3oc(COc4ccccc4Cl)nc3C#N)CC2)cc1	109	105% (inactive)	109% (inactive)	104% (inactive)	92.3% (inactive)	8.78% (inactive)	83.6	92.3	-6.23% (inactive)	-4.75% (inactive)	-2.64% (inactive)	-5.2% (inactive)	2.27% (inactive)	65.7% (inactive)	64.9% (inactive)		4.12% (inactive)
COc1ccc2c(c1)CCc1cc(C(=O)N3CCN(c4ccc(N5CCOCC5)nn4)CC3)sc1-2	93.5	79% (inactive)	93.5% (inactive)	98.4% (inactive)	63.7% (inactive)	-11.4% (inactive)	75.1	63.7	-3.08% (inactive)	0.33% (inactive)	3.63% (inactive)	3.83% (inactive)	-1.37% (inactive)	60.4% (inactive)	59% (inactive)	0.905% (inactive)	0.73% (inactive)
